Consider 8 molecules from PubChem BioAssay (NCATS).

Inconclusive results are not listed. Calls of active or inactive are those of the source. Unless noted, the call rests on the fitted dose curve.

Test [1] has as its target Glucocorticoid receptor (Homo sapiens) (UniProt P04150). Put plainly: qHTS assay for small molecule agonists of glucocorticoid receptor signaling (AID 588532; active means well fitted curve in the direction sought with a large enough effect in the signal ratio, with a control signal flat; the % refers to the signal ratio;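 further: 100% = dexamethasone at 0.1 µM and 0% = DMSO only wells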). The settings on record: HeLa MMTV-bla, beta-lactamase ratio, agonist, 18 h; stronger effect = higher value; percent of dexamethasone control, DMSO zero. The method in brief: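 Stimulation of a glucocorticoid response element-driven beta-lactamase gene was measured in HeLa cells. Responses were scaled between DMSO basal and 0.1 uM dexamethasone, then fitted for half-maximal stimulation.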
In general terms: In qHTS, concentration-response curves come from the screen itself.

The target is the same in test [2]. As to the kind of experiment: qHTS assay for small molecule antagonists of glucocorticoid receptor signaling (AID 588533; active means well fitted inhibition curve with a large enough effect in the signal ratio, with a control signal flat, not every such curve was filed as active; the % refers to the signal ratio;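 further: cells stimulated with 2 nM dexamethasone as agonist; on the % scale 0 is the no-effect control and ±100 the full control effect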). The settings on record: HeLa MMTV-bla, GRE beta-lactamase ratio, antagonist mode, 18 h; series mostly up to 76.8 µM. The method in brief: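 Antagonist-mode qHTS: compound titrations added to GRE-bla HeLa cells, then dexamethasone 2 nM final; 18 h, 37 C. CCF4 FRET fluorescence normalized to dexamethasone and DMSO; IC50 from Hill fit.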

Test [3] deals with Peroxisome proliferator-activated receptor gamma (Homo sapiens) (UniProt P37231). Put plainly: qHTS assay for small molecule agonists of peroxisome proliferator-activated receptor gamma signaling (AID 588536; active means well fitted curve in the direction sought with a large enough effect in the signal ratio, with a control signal flat, not every such curve was filed as active; the % refers to the signal ratio;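 further: 0% = DMSO basal wells and 100% = rosiglitazone at 2 µM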). The settings on record: HEK293 PPARg-UAS-bla, beta-lactamase ratio, 16 h, percent of rosiglitazone response, DMSO as zero; series mostly up to 76.7 µM. The method in brief: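 Ratiometric blue/green fluorescence (405 nm excitation; 460 and 530 nm emission) from CCF4-loaded HEK293 reporter cells serves as signal. Exposure to test compounds lasts 16 h at 37 C in medium containing 1% charcoal/dextran-treated serum.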

Test [4] shares this target. Put plainly: qHTS assay for small molecule antagonists of peroxisome proliferator-activated receptor gamma signaling (AID 588537; active means well fitted inhibition curve with a large enough effect in the signal ratio, with a control signal flat, not every such curve was filed as active; the % refers to the signal ratio;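 further: reporter cells co-stimulated with 50 nM rosiglitazone agonist during compound treatment; % of control where 0% means no effect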). The settings on record: HEK293 PPARg-UAS-bla, beta-lactamase ratio, antagonist mode; series mostly up to 76.8 µM. The method in brief: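 PPAR-gamma-UAS-bla HEK293 cells (3000/well, 1% charcoal/dextran-stripped FBS) were preincubated 6-6.5 h at 37 C, given titrated compounds, then stimulated with 50 nM rosiglitazone for 16 h. Beta-lactamase activity was read with CCF4 dye; IC50 came from Hill fits.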

The target in test [5] is Vitamin D3 receptor (Homo sapiens) (UniProt P11473). Put plainly: qHTS assay for small molecule antagonists of vitamin D receptor signaling (AID 588541).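 Further: receptor activated by calcitriol during compound treatment; on the % scale 0 is the no-effect control and ±100 the full control effect.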 The settings on record: HEK293T VDR-UAS-bla, beta-lactamase ratio, antagonist mode; series mostly up to 76.7 µM. The method in brief:
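VDR-UAS-bla HEK293T cells (2000/well, 2% charcoal-stripped FBS) were treated with titrated compounds plus 1-alpha,25-dihydroxyvitamin D3 (50 nM or 3 nM final) for 16 h at 37 C. CCF4 beta-lactamase fluorescence was read; Hill fits gave IC50.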

Test [6] shares this target. As to the kind of experiment: qHTS assay for small molecule agonists of vitamin D receptor signaling (AID 588543).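 Further: 0% = DMSO basal and 100% = reference agonist control.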 The following applies: HEK293T VDR-UAS-bla, beta-lactamase ratio, 16 h; series mostly up to 76.8 µM. The method in brief:
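Measured: β-lactamase reporter activity (CCF4, 405 nm excitation, 460/530 nm emission) in HEK293T VDR-UAS-bla cells after 16 h compound exposure at 37 °C. Normalization against 50 nM 1α,25-dihydroxyvitamin D3 and DMSO; Hill-fit EC50.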

Test [7] can be described thus: qHTS assay for small molecule agonists of retinoid X receptor alpha signaling (AID 588544).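 On activation: 0% = DMSO basal wells and 100% = reference agonist.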 The settings on record: HEK293T RXRa-UAS-bla, beta-lactamase reporter, 18 h; 530 nm emission.
Test [8] concerns the target Retinoic acid receptor RXR-alpha (Homo sapiens) (UniProt P19793). The test is described as above. The following applies: HEK293T RXRa-UAS-bla, beta-lactamase reporter, 18 h; series mostly up to 76.7 µM.
Test [9] is described as follows: qHTS assay for small molecule antagonists of retinoid X receptor alpha signaling (AID 588546; active means well fitted inhibition curve with a large enough effect in the signal ratio, with a control signal flat, not every such curve was filed as active; the % refers to the signal ratio;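 further: cells stimulated with 9-cis-retinoic acid as agonist; on the % scale 0 is the no-effect control and ±100 the full control effect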). The following applies: HEK293T RXRa-UAS-bla, beta-lactamase ratio, antagonist mode; measured here: W530 green channel, cytotoxicity proxy. The method in brief:
(§1)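 Beta-lactamase reporter inhibition, read as CCF4 fluorescence ratio (ex 405, em 460/530 nm) after 2 h at RT. HEK293T UAS-bla cells, 2500/well, were stimulated with 9-cis-RA at 500 or 100 nM final alongside test compound for 18 h at 37 C.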

The target of test [10] is Thyroid hormone receptor beta (Homo sapiens) (UniProt P10828). As to the kind of experiment: qHTS assay for small molecule antagonists of thyroid hormone receptor beta signaling (AID 588547; active means well fitted inhibition curve with a large enough effect in the signal ratio, with a control signal flat, not every such curve was filed as active; the % refers to the signal ratio). The settings on record: TR-UAS-bla HEK293, beta-lactamase ratio, antagonist mode, 18 h. The method in brief: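 TR-UAS-bla GripTite HEK293 cells in 2% charcoal/dextran FBS medium were preincubated 4 h at 37 C, given compound (0.59 nM to 92 uM) plus 0.4 nM T3 (final) for 18 h, then CCF4 for 2 h at RT; Hill fit gave IC50.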

Test [11] concerns the target Voltage-gated inwardly rectifying potassium channel KCNH2 (Homo sapiens) (UniProt Q12809). As to the kind of experiment: qHTS Assay for Small Molecule Inhibitors of the Human hERG Channel Activity (AID 588834; active means well fitted inhibition curve with a large enough effect;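 further: top concentration of the series differs between compounds; on the % scale 0 is the no-effect control and ±100 the full control effect; lower thallium flux fluorescence means stronger hERG block; nearly all actives have a fitted effect of over 50% in size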). The following applies: U2OS BacMam hERG, FluxOR thallium flux fluorescence; series mostly up to 92.2 µM. The method in brief:
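Blockade is seen as reduced FluxOR thallium-flux fluorescence in U2OS cells expressing hERG from a BacMam construct, in Opti-MEM with 2% FCS. Concentration-response data fitted to the Hill equation for AC50.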

Test [12] is described as follows: qHTS assay for small molecule activators of the p53 signaling pathway (AID 651743; active means well fitted activation curve with a large enough effect in the signal ratio, not every such curve was filed as active; the % refers to the signal ratio; further: % of control where 0% means no effect). The following applies: HCT-116 p53RE-bla, beta-lactamase FRET ratio, 16 h; stronger effect = higher value. The method in brief:
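p53RE-bla HCT-116 cells with a stably integrated beta-lactamase reporter under p53 response elements were plated, rested 5 hours at 37 C/5% CO2, then exposed to compounds in DMSO for 16 hours at 37 C. LiveBLAzer B/G FRET substrate was read after 2 hours at room temperature.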

The nature of test [13]: qHTS assay for small molecule activators of the nuclear factor-kappa B (NF-kB) signaling pathway (AID 651749; active means well fitted activation curve with a large enough effect in the signal ratio; the % refers to the signal ratio; further: % of control where 0% means no effect). The following applies: NF-kB-bla ME-180 cells, beta-lactamase FRET ratio, 16 h; stronger effect = higher value. The method in brief:
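ME-180 cells stably carrying a beta-lactamase reporter under an NF-kB response element were exposed to compound or DMSO vehicle for 16 hr at 37C, 5% CO2. Pathway activation was read by FRET, since reporter expression disrupts FRET.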

In test [14] the target is Retinoic acid receptor RXR-alpha (Homo sapiens) (UniProt P19793). As to the kind of experiment: qHTS assay for small molecule antagonists of retinoid X receptor alpha signaling (AID 588546).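 Further: cells stimulated with 9-cis-retinoic acid as agonist; on the % scale 0 is the no-effect control and ±100 the full control effect.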 The settings on record: HEK293T RXRa-UAS-bla, beta-lactamase ratio, antagonist mode. The method in brief: as §1
Test [15] is described as follows: qHTS assay for small molecule agonists of the antioxidant response element (ARE) signaling pathway (AID 651741; active means well fitted activation curve with a large enough effect in the signal ratio; the % refers to the signal ratio; further: % of control where 0% means no effect). The following applies: HepG2 ARE-bla reporter, beta-lactamase FRET ratio, 16 h; series mostly up to 96 µM. The method in brief:
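ARE-bla HepG2 cells (beta-lactamase reporter under ARE control) were plated at 2,000 cells/well, preincubated 5 h at 37 C/5% CO2, then treated with DMSO-dissolved compounds for 16 h at 37 C; LiveBLAzer B/G FRET substrate added, fluorescence read after 2 h at room temperature.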

Test [16] addresses Thyroid hormone receptor beta (Homo sapiens) (UniProt P10828). Put plainly: qHTS assay for small molecule agonists of thyroid hormone receptor beta signaling (AID 588545).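 Further: 0% = DMSO only and 100% = 10 nM T3.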 The settings on record: TR-UAS-bla GripTite HEK 293, beta-lactamase ratio, agonist mode, 18 h, percent of T3 response, DMSO as zero; series mostly up to 76.7 µM. The method in brief: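 TR-UAS-bla GripTite HEK 293 cells (2500/well, medium with 2% charcoal/dextran FBS) were treated in agonist mode for 18 h at 37 C, titrated. Beta-lactamase was read by CCF4 ratio after 2 h; normalized to 10 nM T3 (100%) and DMSO, Hill-fitted for EC50 and efficacy.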

A short description of test [17]: qHTS assay for small molecule antagonists of peroxisome proliferator-activated receptor delta signaling (AID 588535; active means well fitted inhibition curve with a large enough effect in the signal ratio, with a control signal flat, not every such curve was filed as active; the % refers to the signal ratio;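 on max response: cells co-treated with a PPAR-delta agonist as stimulator during compound exposure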). The following applies: HEK293T PPARd-UAS-bla, beta-lactamase FRET ratio, 18 h; 460 nm channel. The method in brief:
(§2)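 GeneBLAzer PPAR-delta-UAS-bla HEK293T cells in medium with 2% charcoal/dextran FBS were preincubated 5 hrs at 37 C, then given compounds, incubated 18 hrs at 37 C, and read by CCF4 beta-lactamase fluorescence; IC50 from Hill fits.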

Test [18] has as its target Peroxisome proliferator-activated receptor delta (Homo sapiens) (UniProt Q03181). The description is as above. The settings on record: HEK293T PPARd-UAS-bla, beta-lactamase FRET ratio, 18 h; series mostly up to 76.7 µM. The method in brief: as §2

Sequence of Peroxisome proliferator-activated receptor gamma (Homo sapiens) (P37231 whole entry, looked up): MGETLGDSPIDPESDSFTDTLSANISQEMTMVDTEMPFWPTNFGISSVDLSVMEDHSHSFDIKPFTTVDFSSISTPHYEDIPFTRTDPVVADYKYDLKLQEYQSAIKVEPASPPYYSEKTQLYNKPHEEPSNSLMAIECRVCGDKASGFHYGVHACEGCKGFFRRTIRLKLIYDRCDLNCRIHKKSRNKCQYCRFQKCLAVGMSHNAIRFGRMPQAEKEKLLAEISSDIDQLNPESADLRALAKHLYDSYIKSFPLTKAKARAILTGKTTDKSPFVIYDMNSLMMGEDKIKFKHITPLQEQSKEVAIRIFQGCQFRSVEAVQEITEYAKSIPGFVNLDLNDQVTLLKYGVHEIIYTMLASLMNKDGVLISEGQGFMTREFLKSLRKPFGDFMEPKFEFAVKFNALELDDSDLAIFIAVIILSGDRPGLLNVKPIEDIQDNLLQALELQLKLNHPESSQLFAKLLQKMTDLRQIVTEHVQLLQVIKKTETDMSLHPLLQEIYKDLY
Sequence of Glucocorticoid receptor (Homo sapiens) (P04150 whole entry, looked up): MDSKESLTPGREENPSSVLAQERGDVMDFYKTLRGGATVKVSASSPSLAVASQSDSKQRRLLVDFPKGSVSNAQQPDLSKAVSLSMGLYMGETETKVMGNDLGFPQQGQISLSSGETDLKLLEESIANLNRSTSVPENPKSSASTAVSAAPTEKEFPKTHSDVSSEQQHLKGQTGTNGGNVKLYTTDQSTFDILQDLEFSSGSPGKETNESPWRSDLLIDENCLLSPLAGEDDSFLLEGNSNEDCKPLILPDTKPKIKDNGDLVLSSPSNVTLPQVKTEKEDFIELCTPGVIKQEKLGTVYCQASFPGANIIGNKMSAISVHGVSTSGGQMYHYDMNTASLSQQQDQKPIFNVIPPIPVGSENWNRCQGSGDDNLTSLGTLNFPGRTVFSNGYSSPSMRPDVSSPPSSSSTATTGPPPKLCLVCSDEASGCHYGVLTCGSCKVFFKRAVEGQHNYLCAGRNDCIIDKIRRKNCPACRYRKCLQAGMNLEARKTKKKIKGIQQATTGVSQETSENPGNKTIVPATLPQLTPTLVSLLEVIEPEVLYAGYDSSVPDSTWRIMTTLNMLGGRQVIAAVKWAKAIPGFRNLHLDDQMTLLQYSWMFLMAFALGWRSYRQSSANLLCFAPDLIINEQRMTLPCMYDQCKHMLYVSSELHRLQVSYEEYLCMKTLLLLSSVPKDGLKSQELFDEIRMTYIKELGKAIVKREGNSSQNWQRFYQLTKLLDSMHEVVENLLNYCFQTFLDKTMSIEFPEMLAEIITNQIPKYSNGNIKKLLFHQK
Sequence of Thyroid hormone receptor beta (Homo sapiens) (P10828 whole entry, looked up): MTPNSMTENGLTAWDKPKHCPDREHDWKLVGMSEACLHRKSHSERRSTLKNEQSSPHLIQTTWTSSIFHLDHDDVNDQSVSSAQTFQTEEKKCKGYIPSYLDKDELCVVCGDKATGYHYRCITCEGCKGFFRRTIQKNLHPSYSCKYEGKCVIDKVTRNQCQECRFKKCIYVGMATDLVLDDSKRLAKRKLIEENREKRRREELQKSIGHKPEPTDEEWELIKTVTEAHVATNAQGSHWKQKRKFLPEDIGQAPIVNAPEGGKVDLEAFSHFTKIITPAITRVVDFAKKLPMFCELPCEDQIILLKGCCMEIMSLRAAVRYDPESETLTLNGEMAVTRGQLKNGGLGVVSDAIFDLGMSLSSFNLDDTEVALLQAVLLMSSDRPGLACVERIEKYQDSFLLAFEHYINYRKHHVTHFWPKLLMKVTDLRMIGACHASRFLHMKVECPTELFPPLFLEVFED
Sequence of Vitamin D3 receptor (Homo sapiens) (P11473 whole entry, looked up): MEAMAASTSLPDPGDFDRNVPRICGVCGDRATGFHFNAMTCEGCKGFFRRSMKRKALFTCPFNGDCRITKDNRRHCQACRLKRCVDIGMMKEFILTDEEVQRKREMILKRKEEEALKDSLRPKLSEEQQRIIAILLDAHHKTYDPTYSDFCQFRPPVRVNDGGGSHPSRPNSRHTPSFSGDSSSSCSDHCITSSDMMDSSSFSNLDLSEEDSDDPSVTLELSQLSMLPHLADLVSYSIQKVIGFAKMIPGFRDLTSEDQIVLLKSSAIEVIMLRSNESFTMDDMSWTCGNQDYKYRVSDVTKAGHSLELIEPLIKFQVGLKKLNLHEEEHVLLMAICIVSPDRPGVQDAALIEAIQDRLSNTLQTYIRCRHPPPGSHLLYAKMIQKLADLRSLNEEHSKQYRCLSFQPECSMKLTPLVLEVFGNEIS
Sequence of Voltage-gated inwardly rectifying potassium channel KCNH2 (Homo sapiens) (Q12809 whole entry, looked up): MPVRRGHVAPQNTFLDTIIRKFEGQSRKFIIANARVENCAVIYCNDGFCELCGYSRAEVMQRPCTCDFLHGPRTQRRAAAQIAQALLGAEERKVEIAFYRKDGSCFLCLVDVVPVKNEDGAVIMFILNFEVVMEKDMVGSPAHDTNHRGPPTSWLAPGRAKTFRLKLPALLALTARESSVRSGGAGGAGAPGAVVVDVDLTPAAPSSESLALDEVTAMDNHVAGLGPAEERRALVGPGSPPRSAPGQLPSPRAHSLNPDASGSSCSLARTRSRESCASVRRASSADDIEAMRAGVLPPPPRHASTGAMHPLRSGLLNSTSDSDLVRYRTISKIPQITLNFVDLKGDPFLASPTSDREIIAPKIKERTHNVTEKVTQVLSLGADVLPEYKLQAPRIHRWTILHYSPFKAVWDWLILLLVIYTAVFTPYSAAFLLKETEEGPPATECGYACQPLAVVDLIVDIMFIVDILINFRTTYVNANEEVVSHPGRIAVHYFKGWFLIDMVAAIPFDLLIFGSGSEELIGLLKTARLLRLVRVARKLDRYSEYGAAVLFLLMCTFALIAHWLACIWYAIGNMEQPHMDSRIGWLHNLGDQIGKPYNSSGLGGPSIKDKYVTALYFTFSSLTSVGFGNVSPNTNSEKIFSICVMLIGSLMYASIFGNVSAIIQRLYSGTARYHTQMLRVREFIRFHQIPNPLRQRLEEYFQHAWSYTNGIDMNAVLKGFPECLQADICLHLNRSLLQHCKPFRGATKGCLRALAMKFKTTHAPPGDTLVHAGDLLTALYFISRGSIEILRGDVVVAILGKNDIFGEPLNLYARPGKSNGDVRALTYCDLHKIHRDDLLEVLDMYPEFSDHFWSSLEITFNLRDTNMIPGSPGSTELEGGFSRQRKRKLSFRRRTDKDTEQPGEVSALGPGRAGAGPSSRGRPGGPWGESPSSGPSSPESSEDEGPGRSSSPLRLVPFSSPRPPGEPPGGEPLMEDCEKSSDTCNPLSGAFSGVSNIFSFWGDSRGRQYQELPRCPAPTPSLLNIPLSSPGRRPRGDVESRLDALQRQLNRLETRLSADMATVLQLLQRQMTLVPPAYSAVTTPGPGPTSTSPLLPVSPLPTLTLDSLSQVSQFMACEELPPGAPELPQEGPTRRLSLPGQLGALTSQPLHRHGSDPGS
Sequence of Retinoic acid receptor RXR-alpha (Homo sapiens) (P19793 whole entry, looked up): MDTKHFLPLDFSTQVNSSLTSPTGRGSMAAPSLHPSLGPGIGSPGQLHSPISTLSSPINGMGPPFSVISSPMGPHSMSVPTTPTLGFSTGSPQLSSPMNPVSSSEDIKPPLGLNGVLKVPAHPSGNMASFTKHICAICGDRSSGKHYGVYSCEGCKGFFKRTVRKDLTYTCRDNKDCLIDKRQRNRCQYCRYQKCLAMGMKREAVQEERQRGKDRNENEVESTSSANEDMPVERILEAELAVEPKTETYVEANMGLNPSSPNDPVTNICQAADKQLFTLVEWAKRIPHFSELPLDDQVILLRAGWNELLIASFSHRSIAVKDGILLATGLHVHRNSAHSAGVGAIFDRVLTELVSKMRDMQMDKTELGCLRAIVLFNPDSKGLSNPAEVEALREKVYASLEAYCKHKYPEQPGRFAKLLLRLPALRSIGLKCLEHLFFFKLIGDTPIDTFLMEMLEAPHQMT
Sequence of Peroxisome proliferator-activated receptor delta (Homo sapiens) (Q03181 whole entry, looked up): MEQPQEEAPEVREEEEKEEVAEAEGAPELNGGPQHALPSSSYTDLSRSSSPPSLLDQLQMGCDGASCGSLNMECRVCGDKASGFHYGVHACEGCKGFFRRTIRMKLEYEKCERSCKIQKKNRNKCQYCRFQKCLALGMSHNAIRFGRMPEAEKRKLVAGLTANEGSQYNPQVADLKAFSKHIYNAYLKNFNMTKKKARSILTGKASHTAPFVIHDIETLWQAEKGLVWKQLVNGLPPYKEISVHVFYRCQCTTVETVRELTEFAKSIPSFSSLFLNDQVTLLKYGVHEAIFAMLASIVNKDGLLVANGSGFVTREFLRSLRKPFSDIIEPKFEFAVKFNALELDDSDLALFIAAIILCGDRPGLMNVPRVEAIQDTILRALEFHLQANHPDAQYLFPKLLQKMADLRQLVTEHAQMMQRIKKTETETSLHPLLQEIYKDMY

Regarding `Cc1ccc2ccccc2c1[N+](=O)[O-]`, the activation in test [1] is -8.32% (inactive); in [12], 0.53% (inactive); in test [13], 0.793% (inactive). Moreover, the outcome in test [2], in test [3], in test [4], in test [5], in test [6] and in [8] was inactive. The max response in test [7] was -7.86%; in [9] it was 0.642%. Besides, the activity change % (negative = inhibition) in test [10] was -6.91% (inactive). In addition, the Potency result in test [11] was “inactive”.

As to `C=C(C)OC(C)=O`, the results for the activation in test [1], in test [12] and in test [13] were -3.17% (inactive), -0.827% (inactive) and -0.753% (inactive), respectively. The outcome in [2], in [3], in [5] and in test [8] was inactive. The values for the max response in [7], in test [9] and in test [14] were 12.6%, 12.2% and -11.4% (inactive), respectively. The activity change % (negative = inhibition) in [10] is 24.9% (inactive). Also, the Potency entry in test [11] and in test [15] was “inactive” each time.

Regarding `CCCCC(CC)COCC1CO1` (configuration not stated), the activation was -12.2% (inactive) in test [1] and 0.588% (inactive) in [13]. The result in [2], in test [3], in test [5], in [6], in [8] and in test [16] was inactive. The results for the max response in test [7], in test [9] and in test [14] were -2.88%, 2.35% and 9.33% (inactive), respectively. Moreover, the activity change % (negative = inhibition) in [10] was 1.98% (inactive). In addition, the Potency result in [11] and in test [15] was “inactive” each time.

Turning to `CCOCCO`, the activation in [1] is -1.34% (inactive); in test [12] it was -2.61% (inactive); in [13], -1.02% (inactive). For the same molecule, the outcome in test [2], in [3], in [6] and in [8] was inactive. For the same molecule, the max response turned out to be 9.04% in [7] and 1.51% in test [9]. Besides, the Potency result in test [15] is “inactive”.

Take `OC(CCl)CCl`: the activation is 14.2% (inactive) in test [1], -1.36% (inactive) in [12] and 1.2% (inactive) in [13]. Besides, the outcome in [2], in test [3], in test [4], in test [6], in test [8] and in test [16] was inactive. The values for the max response in test [7], in test [9] and in [14] were -16.7%, -12.4% and -2.39% (inactive), respectively. The activity change % (negative = inhibition) in test [10] is 2.68% (inactive). Also, the Potency result in test [11] and in [15] was “inactive” in each case.

With `CC(C)CO`, the activation is -3.71% (inactive) in test [1] and -1.15% (inactive) in [13]. The result in test [2], in test [5], in test [6] and in [8] was inactive. Moreover, the max response in [7] is -16%; in [9], -8.16%; in test [14], -7% (inactive). The activity change % (negative = inhibition) in test [10] is -17.4% (inactive).

With `O=C(O)c1cc(Cl)cc(Cl)c1`, the figures for the activation in test [1] and in test [12] were -5.57% (inactive) and 1.56% (inactive), respectively. For the same molecule, the max response in test [17] is 29.5%; in [7] it was -6.8%; in test [9] it was -0.682%; in test [14] it was 11.3% (inactive). Further, the Potency entry in test [18] and in test [11] was “inactive” throughout. Besides, the result in test [3], in [4] and in test [8] was inactive. For the same molecule, the activity change % (negative = inhibition) in test [10] was 6.89% (inactive).

Consider `CO[Si](CCCNCCC[Si](OC)(OC)OC)(OC)OC`, for which the activation in test [1] is 5.31% (inactive); in [12], 0.23% (inactive); in test [13], 0.71% (inactive). The outcome in test [2], in test [3], in test [4], in [5], in [6] and in test [8] was inactive. The result in [16] was inactive. Moreover, the results for the max response in test [7], in test [9] and in [14] were 9.17%, 7.72% and 10.8% (inactive), respectively. Besides, the Potency entry in [11] and in test [15] was “inactive” each time.
